# Screening results: PubChem, National Center for Advancing Translational Sciences (NCATS)
# GFP derepression – qHTS Assay for Epigenetic Modulators; mouse C127i GFP locus derepression, cytometry, 30 h; Potency, µM (doses to about 46.1 µM), for the others: at the highest dose GFP derepression (activation); 68,000 compounds, 0.09% hits; AID 597, 2007; also: % of control where 0% means no effect
#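 Read-out is the number of GFP-positive cells, scored as fluorescent objects 20 to 120 um wide, reflecting derepression of a silenced CMV-GFP reporter in murine C127i cells after 30 h compound exposure at 37 C.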
# PK Bst – Pyruvate Kinase; 51,000 compounds, 1.2% hits; Potency, µM; purified pyruvate kinase, luminescence ATP production; ribose 5-phosphate activator present at AC10; AID 361, 2006; in the data active = potency below about 11 µM; inconclusive = mostly about 12 µM to 25 µM;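 the screen sought inhibitors and activators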;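 also: potency is read from the fitted curve at half-maximal effect; scaled between full activation by ribose 5 phosphate and full inhibition by luteolin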
# FLuc inh – qHTS Assay for Inhibitors of Firefly Luciferase; purified firefly luciferase, luminescence, 8 min; Potency, µM (top dose mostly 57.1 µM), inactives show at the top dose activity change, negative = inhibition, most hits filed as inhibitors; AID 411, 2009; Luciferin 4-monooxygenase (Photinus pyralis), P08659; 72,000 compounds, 2.2% hits; also: potency is read from the fitted curve at half-maximal effect; % is scaled to controls: 0 for no effect and ±100 for the full control effect; nearly all actives have a fitted effect of over 40% in size
#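 Compounds were tested as concentration series (qHTS) against purified P. pyralis luciferase with luciferin and 10 uM ATP in 50 mM imidazole pH 7.2, 50 mM KCl, 7 mM MgCl2, 0.01% Tween 20, 0.05% BSA. Luminescence was read after 8 min at ambient temperature.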
# Ub-GFP proteasome – Ubiquitin-GFP Assay | Ubiquitin-GFP reporter cells, proteasome inhibition, GFP fluorescence; response scale: untreated = 0%, 10 µM MG-132 = 100% | Potency, µM (series often up to 45.9 µM), for the others: at the top dose activation (GFP accumulation), hits mostly activators | 67,000 tested, under 10 active | AID 526, 2006; active = well fitted activation curve with a large enough effect, not every such curve was filed as active; inconclusive = small, poorly fitted or top-dose-only effect, or another doubt; inactive = no such curve, though single readings can be large or run the other way; also: potency is read from the fitted curve at half-maximal effect
#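 Reporter cells (U2OS, ubiquitin-G76V-GFP fusion) are plated overnight, then treated 4 hr at 37 °C with compound titrations from 46 uM down to 2.9 nM. Activity is scaled against untreated cells and 10 uM MG-132.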
# GBA activity – Glucocerebrosidase; Lysosomal acid glucosylceramidase (Homo sapiens), P04062; purified enzyme, resorufin glucoside fluorescence (screen aimed at inhibitors), 20 min; Potency, µM; 48,000 compounds, 1.1% hits; in the data active = potency below about 15 µM; inconclusive = mostly about 16 µM to 33 µM;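 also: potency is read from the fitted curve at half-maximal effect; the screen sought inhibitors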
# Target sequence (P04062 whole entry, looked up): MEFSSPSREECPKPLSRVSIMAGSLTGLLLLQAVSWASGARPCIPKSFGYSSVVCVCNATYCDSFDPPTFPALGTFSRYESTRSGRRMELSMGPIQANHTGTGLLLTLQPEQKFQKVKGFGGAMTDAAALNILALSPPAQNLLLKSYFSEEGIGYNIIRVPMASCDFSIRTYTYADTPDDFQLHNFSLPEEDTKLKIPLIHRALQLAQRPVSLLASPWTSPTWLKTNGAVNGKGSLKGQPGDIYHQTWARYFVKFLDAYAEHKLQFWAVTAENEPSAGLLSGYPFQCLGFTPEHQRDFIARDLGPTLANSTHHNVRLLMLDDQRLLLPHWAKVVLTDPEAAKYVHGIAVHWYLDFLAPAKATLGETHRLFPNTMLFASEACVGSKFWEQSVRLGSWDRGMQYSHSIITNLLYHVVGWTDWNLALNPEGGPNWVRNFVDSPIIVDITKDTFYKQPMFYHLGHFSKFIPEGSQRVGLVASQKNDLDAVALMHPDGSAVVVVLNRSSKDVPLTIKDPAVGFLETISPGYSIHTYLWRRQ
#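 Wild-type enzyme at 0.2 nM final in 50mM citric acid/KH2PO4, 10mM sodium taurocholate, 0.01% tween-20, pH 5.9, with resorufin beta-D-glucopyranoside at 30 uM final. Compounds titrated, 20 min at RT, red fluorescence read; AC50 from titration.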
# HBB splice mod – qHTS Assay for Modulators of Hemoglobin Beta Chain Splicing; HBB splicing reporter cell assay, activation; EGFP reporter with mutant IVS2-654 intron; response scale: normalised to 500 nM splice-correcting PNA; Potency, µM (series often up to 46.1 µM), inactives show at the highest dose activation, usual class: activators; 65,000 compounds, 0.06% hits; also: potency is read from the fitted curve at half-maximal effect; 0% is about no effect
#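 HeLa cells stably expressing EGFP interrupted by mutant beta-globin intron 2 (IVS2-654), 500/well in 2% FCS. Treated with compound for 2 days at 37C. Splicing correction scored as total well GFP intensity (488 nm excitation, 500-520 nm emission); 500 nM antisense PNA served as control.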
# An asterisk follows results filed as active; i = inactive; ? = inconclusive; . = no result shown; [ ] = another dose, or the depositor's remark. Rows were chosen to be rich in hits. Some 3.3% of all compounds tested hit in one or more screens of this group. Unless noted, calls follow the shape of the dose curve; as a rule, active = well fitted curve in the direction sought with a large enough effect; inconclusive = small, poorly fitted or top-dose-only effect, or another doubt; inactive = no such curve, though single readings can be large; an effect the other way counts as inactive or inconclusive.
SMILES,GFP derepression,PK Bst,FLuc inh,Ub-GFP proteasome,GBA activity,HBB splice mod
Cc1ccc(NC(=O)N(Cc2ccc3c(c2)OCO3)Cc2cc3cc4c(cc3[nH]c2=O)OCCO4)cc1,0%,>57,3%,-7%,>77,.
COc1ccccc1C[C@@H](Cc1nc2ccccc2[nH]1)c1nc2ccccc2[nH]1,-2%[9.22 µM],.,2%[11.4 µM],2%,.,.
N[C@H](CCC(=O)N[C@H](CSN=O)C(=O)NCC(=O)O)C(=O)O,0%,.,0%,1%,.,-1%
COCCn1c(=O)c(-c2cccs2)nc2cnc(Oc3ccccc3)nc21,-3%[9.22 µM],.,1%[11.4 µM],-4%,.,0%
CCOC(=O)c1c(C)nc(-c2ccccc2)nc1N,0%,i,25µM*,-4%,>77,-3%
COc1ccccc1-c1cc(C(F)(F)F)nc(S(=O)(=O)CCCC(=O)Nc2cc(C)on2)n1,2%,>57,0%,0%,9.4*,2%
CN(C)c1ncnc2ccc(-c3cccc(NS(C)(=O)=O)c3)cc12,-3%[9.22 µM],.,-1%[2.29 µM],-2%,.,0%
O=C(NC1CCCCCCC1)C1=COCCO1,2%,>57,-9%,-1%,>77,0%[57.5 µM]
Nc1ccc2c(c1)C(=O)N(CC1CCCO1)C2=O (stereo not given),-3%,>57,0%,-1%,>77,-1%
O=C1C[C@H]2OCC=C3CN4CC[C@@]5(C(=O)O)[C@H](N1)[C@H]2[C@H]3C[C@H]45,-1%[9.22 µM],.,3%[11.4 µM],-5%[9.17 µM],.,4%[9.22 µM]
COc1ccccc1NC(=O)c1ccccc1-c1nc(-c2ccccc2OC)no1,0%,.,16µM*,3%,>77,-1%
COc1ccc(-c2cc3nc4n(c(=O)c3s2)CCC4)cc1,2%,3.8*,2.5µM*,-5%,>77,1%
COc1cc(=O)n(C)c2cc(N(C)C)ccc12,2%,4.9*,-3%,-3%,.,1%[0.369 µM]
Cc1cc(NC(=O)c2ccc(Cl)cc2)no1,5%,.,?,0%,>77,.
O=C(c1ccc(O)cc1)c1ccc(Cl)cc1,-3%,.,-5%,-11%,.,-1%
COc1ccc(NC(=O)c2ocnc2C)cc1OC,4%,>57,-3%,-4%,>77,3%[1.84 µM]
O=C(COC(=O)C1CC1)c1c[nH]c2ccccc12,0%,>57,-2%,-1%,>77,-1%
Oc1ccccc1-c1cc(-c2ccccc2Cl)[nH]n1,-3%,?,13µM*,-4%,>77,0%
CCCC[P+](CCCC)(CCCC)Cc1ccc(NC(=O)[C@@H](Cc2ccc3ccccc3c2)NC(=NC2CCCCC2)NC2CCCCC2)cc1,1%,.,1%,-2%,.,.
Cc1nnc(NC(=O)c2ccc3c(c2)C(=O)N(CC2CCCO2)C3=O)s1 (stereo not given),6%,.,-21%,4%,>77,-1%
CCOC(=O)c1ccc(-n2c(=S)sc3c(=O)[nH]c(C)nc32)cc1,-1%,>57,-3%,-7%,6.8*,-4%
NC(=O)c1ccc(-c2nc(-c3ccc4c(c3)OCO4)c(-c3ccccn3)[nH]2)cc1,0%,.,7.9µM*,-1%,.,.
COc1ccc(N(CC(=O)Nc2ccc(C)c(C)c2)S(=O)(=O)c2c(C)n[nH]c2C)cc1,3%,>57,0%,-6%,15*,0%
COc1ccc(-c2nnc3sc(-c4cccs4)nn23)cc1OC,4%,2.6*,0%,-2%,>77,0%[57.5 µM]
O=c1[nH]c(=O)n([C@H]2C[C@H](O)[C@H](CO)O2)cc1/C=C\Br,-3%,.,3%,-2%,.,5%
SMILES,GFP derepression,PK Bst,FLuc inh,Ub-GFP proteasome,GBA activity,HBB splice mod
O=C(Nc1ccc2c(c1)CCC2)c1cnccn1,6%,.,25µM*,4%,>77,4%
COc1ccc(NC(=O)c2cc3n(n2)C(C(F)(F)F)CC(c2ccco2)N3)cc1 (stereo not given),-2%,>57,-5%,-3%,>77,.
O=C(Nc1ccc(-c2nc3ccccc3o2)cc1)C1CCCO1 (stereo not given),-3%,6.3*,5µM*,-9%,>77,0%
COc1ccccc1N=c1oc2cc(O)ccc2cc1C(N)=O,3%,.,7.9µM*,-6%,.,1%
O=C(Nc1ccc(NC(=O)C23CC4CC(CC(C4)C2)C3)cn1)c1ccco1,4%,>57,-21%,4%,>77,.
O=C(Nc1ccccc1)c1ccccc1O,4%,.,20µM*,-15%,.,1%
Cc1ccc(CNc2ccc(N3CCOCC3)cc2)s1,-1%,i,13µM*,1%,>77,.
CCn1c(=O)c(=O)[nH]c2cc(C(=O)NC3CCCc4ccccc43)ccc21 (stereo not given),2%,i,3%,4%,.,2%
CCc1nnc(NC(=O)CSc2nc3c(cc2C#N)CCCC3)s1,2%,.,?,7%,>77,0%
CCN(CC)c1ccc2cc(-c3nc4ccccc4[nH]3)c(=O)oc2c1,0.16µM*,.,0.04µM*,0.5µM*,.,0.79µM*
C[C@@H]1C(=O)O[C@@H]2C[C@@]34[C@H]5C[C@@H](C(C)(C)C)[C@@]36[C@@H](OC(=O)[C@@H]6O)O[C@]4(C(=O)O5)[C@@]12O,-7%[9.22 µM],.,1%[11.4 µM],-3%,.,.
COC(=O)CSc1nc2c(c(-c3ccc(C)o3)c1C#N)CCCC2,-4%,>57,-1%,.,15*,2%[0.369 µM]
CC(C)[C@@H](OCc1ccccc1)[C@H](C)/C=N\OC[C@@H](O)COCc1ccco1,.,.,1%[11.4 µM],.,.,2%[9.22 µM]
Cc1cccc2nc(CSCc3ccco3)cn12,23%,.,25µM*,4%,>77,2%
O=C1NC(c2cccs2)Nc2sc3c(c21)CCCC3 (stereo not given),2%,2.9*,-28%,3%,>77,0%[57.5 µM]
O=C(Nc1ccc(O)c(C(=O)O)c1)c1ccc2c(c1)C(=O)N(CC1CCCO1)C2=O (stereo not given),6%,.,13µM*,3%,>77,4%
Cc1nc2cc(NC(=O)Nc3nccs3)ccc2n1C,-3%,11*,6.3µM*,-1%,.,0%
CC(C)C(NC(=O)C1CCCCC1)C(=O)Nc1ccncc1 (stereo not given),9%,>57,1%,-6%,>77,-1%
CCOC(=O)CCN1C(=O)[C@H]2[C@@H]3[C@H](O)[C@H](O)CC(=O)[C@H]3CC[C@H]2C1=O,.,.,0%[11.4 µM],.,.,1%[9.22 µM]
CCCN1C=CC(=C2C(=O)c3ccccc3C2=O)C=C1,-2%,.,0.16µM*,-4%,.,0%
Cc1ccc(O)c(NC(=O)c2cccc(NC(=O)c3ccco3)c2)c1,-2%,>57,-17%,1%,>77,0%
Cc1ccc(C(=O)Nc2ncc(Cc3ccc(F)cc3)s2)o1,0%,.,20µM*,-4%,>77,0%[57.5 µM]
CC(=O)N1CCc2cc(NC(=O)c3ccc(C)cc3)ccc21,0%,?,6.3µM*,2%,>77,-1%
